Where “and” joins values, the source holds several entries; their conditions need not be identical. Equal values may be shown once. Calls of active or inactive are those of the source. How the calls were made is not given here. Non-standard residues stand in square brackets, D forms with d. Residues, ends and D or L forms follow the SMILES beside them. pGlu = O=C1CC[C@@H](C(=O)O)N1; Thz = O=C(O)[C@@H]1CSCN1
Experiment: signal quenchers or enhancers, Cy5 substrate/SSB – biochemical, NIH Clinical Collection, E. coli SSB, artefact control for HCV NS3 helicase inhibitor project (AID 743268)
Conditions: Cy5-oligo bound E. coli SSB, fluorescence interference

Fluorescence ratio, inactive:
C[C@@H](c1ncncc1F)[C@](O)(Cn1cncn1)c1ccc(F)cc1F 1.03
CN(C)CCCC1(c2ccc(F)cc2)OCc2cc(C#N)ccc21 (stereo not given) 1.03 and 1.01
CCOC(=O)c1ccc(OC(=O)CCCCCN=C(N)N)cc1 1.04
Cc1c(C(=O)NN2CCCCC2)nn(-c2ccc(Cl)cc2Cl)c1-c1ccc(I)cc1 0.91
CC(C)NCC(O)c1ccc(NS(C)(=O)=O)cc1 (stereo not given) 1.06
CC(=O)NC[C@H]1CN(c2ccc(N3CCOCC3)c(F)c2)C(=O)O1 1.07
CC(CCCCC(=O)Nc1ccc(C(F)(F)F)cc1)NCCc1cnc[nH]1 (stereo not given) 0.96
O=C(c1ccc(OCCN2CCCCC2)cc1)c1c(-c2ccc(O)cc2)sc2cc(O)ccc12 1.04
O=C1CC[C@@H](C(=O)N2CSC[C@H]2C(=O)O)N1 ([pGlu]-[Thz]-OH) 1
CN/C(=C\[N+](=O)[O-])NCCSCc1csc(CN(C)C)n1 1.02
CNCC[C@@H](Oc1ccccc1C)c1ccccc1 1.06
Cc1cccc(CCN2CCC(C(=O)c3ccc(NS(C)(=O)=O)cc3)CC2)n1 0.97
CC(C)(S)C(N)C(=O)O (stereo not given) 1.01
CC[C@H]1OC(=O)[C@H](C)[C@@H](O[C@H]2C[C@@](C)(OC)[C@@H](O)[C@H](C)O2)[C@H](C)[C@@H](O[C@@H]2O[C@H](C)C[C@H](N(C)C)[C@H]2O)[C@](C)(O)C[C@@H](C)CN(C)[C@H](C)[C@@H](O)[C@]1(C)O 1.05

Fluorescence ratio, active:
CN(C)CCOc1ccc(/C(=C(/CCCl)c2ccccc2)c2ccccc2)cc1 0.79

— PubChem BioAssay
